In the supplement of paper PMC10646978:
± gives the standard deviation.

Test system: RAW-Dual (murine macrophage reporter line)
Assay: IRF reporter (Lucia luciferase) activity fold change vs agonist alone; higher = enhanced IRF activity
Conditions: modulator concentration 10 µM; agonist: LPS 0.1 ug/mL
Summary of the method: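 Compound reached 10 μM final in each well by pin transfer, onto RAW-Dual murine macrophage reporter cells seeded at 50 000 per well in 384-well plates. After 1 hour at 37 °C, the cells were stimulated overnight with a PRR agonist. SEAP in the supernatant was read with QUANTI-Blue at 620 nm absorbance for NF-κB, and Lucia luciferase was read with QUANTI-Luc luminescence for IRF. Each signal was turned into fold change against the mean agonist-only control on the same plate, and two replicate plates were averaged with propagated errors.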

Row | Compound | IRF reporter
1 | CN(C(=O)c1cncc(F)c1)C1CN(c2ccc3nnc(C4CC4)n3n2)C1 | 0.991 ± 0.14
2 | Cc1ncc(CC(=O)N2CCC(c3ccccc3Cl)S(=O)(=O)CC2)s1 (stereo not given) | 0.981 ± 0.076
3 | O=C(C=Cc1ccc(O)cc1)c1ccc(O)cc1O | 0.966 ± 0.1
4 | Cc1cccc(C(=O)ON=C(c2ccncc2)c2ccc([N+](=O)[O-])cc2)c1 | 1.43 ± 0.083
5 | CCOC(=O)C1=C(C)NC(=S)NC1c1ccccc1OCc1ccccc1 (stereo not given) | 1.25 ± 0.22
6 | O=C(C1COCC(=O)N1Cc1ccccc1)N1CCN(c2cccc(Cl)c2)CC1 (stereo not given) | 1.24 ± 0.075
7 | COC(=O)C1=CN(CC2CCCO2)C=C(C(=O)OC)C1c1cccc(F)c1 (stereo not given) | 1.21 ± 0.19
8 | CCOC(=O)[C@H](CCc1ccccc1)N[C@H]1CCc2ccccc2N(CC(=O)O)C1=O [Prestw-1129] | 1 ± 0.047
9 | NC(CO)(CO)CO.O=C(c1ccccc1)c1ccc2n1CCC2C(=O)O (stereo not given) | 1.07 ± 0.2
10 | COc1ccc(C2C3=C(CC(c4ccccc4)CC3=O)Nc3ccccc3N2C(=O)C(C)C)cc1OC (stereo not given) | 1.56 ± 0.21
11 | Cl.N=C(N)NC(=O)c1nc(Cl)c(N)nc1N | 1.4 ± 0.25
12 | O=Cc1cn(CCOc2ccc(Br)cc2)c2ccccc12 | 0.674 ± 0.043
13 | N#Cc1c(N=Cc2ccc(Br)cc2)sc2c1CCCC2 | 0.96 ± 0.041
14 | COc1c2c(nc3ccccc13)OC(C(C)(O)COC(C)=O)C2 (stereo not given) | 1.42 ± 0.15
15 | Cc1ccc(OCCCOc2cccc3cccnc23)c(C)c1 | 1.26 ± 0.14
16 | O=S(=O)(c1ccc(F)cc1)n1cccc1 | 1.49 ± 0.087
17 | C[C@@H]1COC(Nc2ccc3ncnc(Nc4ccc(OCc5nccs5)c(Cl)c4)c3c2)=N1 | 0.833 ± 0.2
18 | NCCCC[C@H](N[C@@H](CCc1ccccc1)C(=O)O)C(=O)N1CCC[C@H]1C(=O)O | 0.999 ± 0.049
19 | CC(C)COc1ccc(CNC(=O)N(Cc2ccc(F)cc2)C2CCN(C)CC2)cc1.CC(C)COc1ccc(CNC(=O)N(Cc2ccc(F)cc2)C2CCN(C)CC2)cc1.O=C(O)[C@H](O)[C@@H](O)C(=O)O | 0.528 ± 0.31
20 | O=C1c2cccc3c2[C@H](CCC3)CN1[C@@H]1CN2CCC1CC2 [Prestw-1783] | 0.824 ± 0.044

Row | Compound | IRF reporter
21 | COc1cc2nc(N3CCN(C(=O)c4ccco4)CC3)nc(N)c2cc1OC.Cl | 1.22 ± 0.14
22 | Cc1cc(C(=O)Nc2ccc(-n3nnn(C)c3=O)cc2)c(C)o1 | 1.25 ± 0.076
23 | Cc1ccc(-c2cc(C(F)(F)F)n3nc(C(=O)NCCCN4CCOCC4)cc3n2)cc1 | 1.31 ± 0.22
24 | Cc1cccc(NC(=O)Cc2c(C)nc(SCc3ccccc3F)[nH]c2=O)c1C | 0.97 ± 0.081
25 | Cc1ccc2sc(NC(=O)c3cccc(N4C(=O)CCC4=O)c3)nc2c1C | 1.39 ± 0.19
26 | Cc1cc(C)n(CCNc2nc3ccccc3s2)n1 | 1.18 ± 0.081
27 | Cc1ccc(C(=O)N(CCCN)[C@@H](c2nc3cc(Cl)ccc3c(=O)n2Cc2ccccc2)C(C)C)cc1 | 0.52 ± 0.23
28 | CC1=C(C(=O)OC(C)C)C(c2cccc([N+](=O)[O-])c2)C(C(=O)OC2CN(C(c3ccccc3)c3ccccc3)C2)=C(N)N1 (stereo not given) | 1.66 ± 0.24
29 | COC(=O)C1=C(C)NC2=C(C(=O)CC(C)(C)C2)C1c1ccc(OC)c(O)c1 (stereo not given) | 1.13 ± 0.16
30 | O=C(Nc1cc(C(F)(F)F)cc(C(F)(F)F)c1)c1ccco1 | 1.07 ± 0.23
31 | O=C(CSc1ccc2ccccc2n1)NC1=NCCS1 | 1.2 ± 0.077
32 | CC(C)n1cnc(S(=O)(=O)N2CCC(S(=O)(=O)Cc3ccccc3)CC2)c1 | 1.3 ± 0.3
33 | CCNc1cc(C)nc(Nc2ccc(NC(=O)c3ccc(OC)c(OC)c3)cc2)n1 | 1.19 ± 0.18
34 | O=C(C=Cc1ccc(Cl)c(Cl)c1)c1ccc2ccccc2c1O | 1.57 ± 0.23
35 | CC(C)Cn1cc(Cl)c(=O)n(CC(C)C)c1=O | 1 ± 0.066
36 | Cc1ccc(C=C2Oc3c(ccc(O)c3CN3CCN(CCO)CC3)C2=O)cc1 | 1.39 ± 0.21
37 | CN1CCN2c3ccccc3Cc3ccccc3C2C1.Cl (stereo not given) | 1.32 ± 0.3
38 | COC(=O)C1=C(C)NC(=O)CC1c1ccc(Cl)c(Cl)c1 (stereo not given) | 1.16 ± 0.15
39 | CC(Oc1cccc(Cl)c1)C(=O)NCc1ccncc1 (stereo not given) | 1.24 ± 0.13
40 | COc1cc(C(C)=O)ccc1OCCCN1CCC(c2noc3cc(F)ccc23)CC1 | 1.19 ± 0.2

Same assay, conditions: modulator concentration 10 µM; agonist: MPLA […]

Row | Compound | IRF reporter
41 | CN(C(=O)c1cncc(F)c1)C1CN(c2ccc3nnc(C4CC4)n3n2)C1 | 0.859 ± 0.4
42 | Cc1ncc(CC(=O)N2CCC(c3ccccc3Cl)S(=O)(=O)CC2)s1 (stereo not given) | 0.944 ± 0.24
43 | O=C(C=Cc1ccc(O)cc1)c1ccc(O)cc1O | 0.81 ± 0.13
44 | Cc1cccc(C(=O)ON=C(c2ccncc2)c2ccc([N+](=O)[O-])cc2)c1 | 1.61 ± 0.14
45 | CCOC(=O)C1=C(C)NC(=S)NC1c1ccccc1OCc1ccccc1 (stereo not given) | 1.03 ± 0.087
46 | O=C(C1COCC(=O)N1Cc1ccccc1)N1CCN(c2cccc(Cl)c2)CC1 (stereo not given) | 1.29 ± 0.11
47 | COC(=O)C1=CN(CC2CCCO2)C=C(C(=O)OC)C1c1cccc(F)c1 (stereo not given) | 1.18 ± 0.16
48 | CCOC(=O)[C@H](CCc1ccccc1)N[C@H]1CCc2ccccc2N(CC(=O)O)C1=O [Prestw-1129] | 0.879 ± 0.087
49 | NC(CO)(CO)CO.O=C(c1ccccc1)c1ccc2n1CCC2C(=O)O (stereo not given) | 1.15 ± 0.19
50 | COc1ccc(C2C3=C(CC(c4ccccc4)CC3=O)Nc3ccccc3N2C(=O)C(C)C)cc1OC (stereo not given) | 1.2 ± 0.087
51 | Cl.N=C(N)NC(=O)c1nc(Cl)c(N)nc1N | 1.3 ± 0.12
52 | O=Cc1cn(CCOc2ccc(Br)cc2)c2ccccc12 | 0.67 ± 0.085
53 | N#Cc1c(N=Cc2ccc(Br)cc2)sc2c1CCCC2 | 1 ± 0.077
54 | COc1c2c(nc3ccccc13)OC(C(C)(O)COC(C)=O)C2 (stereo not given) | 1.3 ± 0.22
55 | Cc1ccc(OCCCOc2cccc3cccnc23)c(C)c1 | 2.82 ± 0.39
56 | O=S(=O)(c1ccc(F)cc1)n1cccc1 | 1.72 ± 0.22
57 | C[C@@H]1COC(Nc2ccc3ncnc(Nc4ccc(OCc5nccs5)c(Cl)c4)c3c2)=N1 | 1.27 ± 0.23
58 | NCCCC[C@H](N[C@@H](CCc1ccccc1)C(=O)O)C(=O)N1CCC[C@H]1C(=O)O | 1.07 ± 0.17
59 | CC(C)COc1ccc(CNC(=O)N(Cc2ccc(F)cc2)C2CCN(C)CC2)cc1.CC(C)COc1ccc(CNC(=O)N(Cc2ccc(F)cc2)C2CCN(C)CC2)cc1.O=C(O)[C@H](O)[C@@H](O)C(=O)O | 0.03 ± 0.0028
60 | O=C1c2cccc3c2[C@H](CCC3)CN1[C@@H]1CN2CCC1CC2 [Prestw-1783] | 0.752 ± 0.08

Row | Compound | IRF reporter
61 | COc1cc2nc(N3CCN(C(=O)c4ccco4)CC3)nc(N)c2cc1OC.Cl | 1.33 ± 0.2
62 | Cc1cc(C(=O)Nc2ccc(-n3nnn(C)c3=O)cc2)c(C)o1 | 1.28 ± 0.17
63 | Cc1ccc(-c2cc(C(F)(F)F)n3nc(C(=O)NCCCN4CCOCC4)cc3n2)cc1 | 1.13 ± 0.22
64 | Cc1cccc(NC(=O)Cc2c(C)nc(SCc3ccccc3F)[nH]c2=O)c1C | 0.937 ± 0.21
65 | Cc1ccc2sc(NC(=O)c3cccc(N4C(=O)CCC4=O)c3)nc2c1C | 1.57 ± 0.21
66 | Cc1cc(C)n(CCNc2nc3ccccc3s2)n1 | 1.14 ± 0.29
67 | Cc1ccc(C(=O)N(CCCN)[C@@H](c2nc3cc(Cl)ccc3c(=O)n2Cc2ccccc2)C(C)C)cc1 | 0.241 ± 0.09
68 | CC1=C(C(=O)OC(C)C)C(c2cccc([N+](=O)[O-])c2)C(C(=O)OC2CN(C(c3ccccc3)c3ccccc3)C2)=C(N)N1 (stereo not given) | 2.12 ± 0.44
69 | COC(=O)C1=C(C)NC2=C(C(=O)CC(C)(C)C2)C1c1ccc(OC)c(O)c1 (stereo not given) | 1.05 ± 0.065
70 | O=C(Nc1cc(C(F)(F)F)cc(C(F)(F)F)c1)c1ccco1 | 0.89 ± 0.15
71 | O=C(CSc1ccc2ccccc2n1)NC1=NCCS1 | 0.958 ± 0.23
72 | CC(C)n1cnc(S(=O)(=O)N2CCC(S(=O)(=O)Cc3ccccc3)CC2)c1 | 1.37 ± 0.34
73 | CCNc1cc(C)nc(Nc2ccc(NC(=O)c3ccc(OC)c(OC)c3)cc2)n1 | 1.29 ± 0.27
74 | O=C(C=Cc1ccc(Cl)c(Cl)c1)c1ccc2ccccc2c1O | 1.25 ± 0.077
75 | CC(C)Cn1cc(Cl)c(=O)n(CC(C)C)c1=O | 0.991 ± 0.19
76 | Cc1ccc(C=C2Oc3c(ccc(O)c3CN3CCN(CCO)CC3)C2=O)cc1 | 1.55 ± 0.3
77 | CN1CCN2c3ccccc3Cc3ccccc3C2C1.Cl (stereo not given) | 1.2 ± 0.13
78 | COC(=O)C1=C(C)NC(=O)CC1c1ccc(Cl)c(Cl)c1 (stereo not given) | 1.23 ± 0.19
79 | CC(Oc1cccc(Cl)c1)C(=O)NCc1ccncc1 (stereo not given) | 0.988 ± 0.11
80 | COc1cc(C(C)=O)ccc1OCCCN1CCC(c2noc3cc(F)ccc23)CC1 | 1.12 ± 0.11
